# High-throughput results deposited in PubChem by several laboratories.
# KCC2 mod: modulators of human KCC2 chloride dependent transport; 2.2% of 190,000 active; AID 1456; KCC2 cells, thallium flux FluoZin-2 fluorescence; B-score of Tl+ flux slope (higher = more flux/activation; lower = inhibition) at 10 µM; Q9H2X9;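 active = thallium flux slope and its plate-corrected score both differing from the plate sample mean at a set confidence after two filtering rounds, in either direction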;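 also: slope of fluorescence scaled to starting intensity during 10 to 20 s after thallium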
# Lmaj promast: reduces viability of Leishmania major promastigotes; resazurin fluorescence viability; inhibition, % at 10 µM; 9% of 200,000 active; AID 1063; in the data active = inhibition above about 50%;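 also: promastigotes grown with compound for 44 hours at 28 °C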
# Ins promoter up: MIN6 insulin promoter up-regulation | z-score at 5 µM | MIN6 insulin promoter-GFP reporter, high-content imaging; stronger effect = higher value | 0.3% of 190,000 active | AID 1625;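 active = z-score above 3 at 5 µM with at least 500 cells counted in the well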
# ROMK mod: modulators of human ROMK potassium channel; B-score at 10 µM; P48048; Tet-inducible ROMK, thallium flux fluorescence; actives lie on both sides; AID 1918; 2% of 130,000 active;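 active = signal ratio slope over the read window, or its plate-corrected B-score, at least 3 SD from the plate mean, either direction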;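 also: B-score of the F/F0 ratio slope over 7 to 12 s after thallium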
# Target sequence (P48048 whole entry, looked up): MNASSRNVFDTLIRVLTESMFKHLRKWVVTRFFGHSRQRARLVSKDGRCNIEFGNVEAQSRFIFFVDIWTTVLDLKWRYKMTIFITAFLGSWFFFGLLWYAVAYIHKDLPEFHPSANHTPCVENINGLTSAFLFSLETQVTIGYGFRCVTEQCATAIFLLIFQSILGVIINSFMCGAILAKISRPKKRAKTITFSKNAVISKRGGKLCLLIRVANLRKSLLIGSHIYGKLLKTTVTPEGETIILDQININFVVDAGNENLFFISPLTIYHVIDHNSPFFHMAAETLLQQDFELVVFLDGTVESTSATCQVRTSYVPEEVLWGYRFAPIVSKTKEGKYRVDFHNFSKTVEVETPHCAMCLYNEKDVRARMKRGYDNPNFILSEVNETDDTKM
# WT yeast gro inh: growth inhibition of WT yeast, mitochondrial fusion screen. mitochondrial fusion phenotypic screen, WT strain. inhibition, % at 10 µM. 2.1% of 190,000 active. AID 1362; in the data active = inhibition above about 58%; tested in S. cerevisiae
# INS promoter inh: TRM-6 insulin promoter activity inhibition | 0.9% of 130,000 active | inhibition, % at 2 µM | TRM-6 cells (human fetal islet line), insulin promoter-eGFP reporter, imaging; reporter expression induced with tamoxifen;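 active = inhibition above the mean plus 3 SD, with well images judged a real hit on visual review, cut at about 60% in these data, passing the limit was not always enough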
# The depositor's hits bear a star; i = inactive; ? = inconclusive; . = no result given. An excerpt weighted towards active compounds, which were near 12% of everything screened.
SMILES,KCC2 mod,Lmaj promast,Ins promoter up,ROMK mod,WT yeast gro inh,INS promoter inh
c1ccc(C2c3[nH]c4ccccc4c3CCN2Cc2cccn2-c2ccccn2)nc1 (stereo not drawn),0.69,.,0.5,.,.,.
Cc1cc(C)c2nc(N3CCC(C(=O)NCCCN4CCCCC4)CC3)sc2c1,-2.2,97*,.,.,6,i
Cc1ccccc1-n1nc(C)c2cc(C(=O)N3CCN(S(=O)(=O)c4ccc(F)cc4)CC3)sc21,-0.3,52*,1.4,0.99,-5,.
CCN(CC(=O)Nc1sc2c(c1C#N)CCCC2)CC(=O)NC1CCS(=O)(=O)C1 (stereo not drawn),0.85,1,-0.69,0.49,-6,27
Cc1cc(C)cc(NC(=S)NCCN(C2CCCCC2)C2CCCC2)c1,0.27,63*,-0.41,-1.9,38,.
O=C(CCl)N(C/C=C/c1ccccc1)c1ccc2c(c1)OCCO2,-3.2,76*,1.2,-3.1,-26,.
CC(C)N(C(=O)CSc1nnc(Cc2ccc3c(c2)OCO3)n1C)C(C)C,-0.064,-10,1.7,.,-8,-43
Cn1c(-c2ccc(F)cc2)cnc1NCc1cc2c(cc1[N+](=O)[O-])OCO2,-0.34,99*,-0.56,-2.7,-1,-5
O=C(Nc1nnc(-c2ccc3c(c2)OCCO3)o1)C1CCCCC1,-0.25,72*,0.37,0.028,1,.
Cc1occc1C(=O)NCCCCc1ccccc1,-0.41,6,.,-0.22,8,7
CCCCN(CC)CCCNC(=O)c1cc2c(=O)n(C)c3ccccc3c2n1C,-1.1,80*,0.7,.,6,.
COc1ccc(NC(=O)c2ccc(NCCCN3CCOCC3)c([N+](=O)[O-])c2)cc1,-0.018,55*,0.4,.,-1,.
CCOC(=O)c1c(C)n(C)c2ccc(O)c(CN(CC)CC)c12,.,62*,.,0.73,-16,12
CCCCCC(=O)N/N=C/c1ccco1,0.57,78*,0.43,0.22,-4,0
COCCN(CCOC)CC(O)COC(c1ccccc1)c1ccccc1 (stereo not drawn),-0.046,3,-0.04,0.36,-8,11
O=c1[nH]c2ccc(Cl)cc2c(-c2ccccc2)c1N1CCN(CCO)CC1,-0.47,14,-1,.,31,21
CC(=O)Nc1cccc(NS(=O)(=O)c2cccc3nsnc23)c1,-0.22,-5,0.4,0.12,-2,.
O=C(Nc1ncc(S(=O)(=O)c2ccc([N+](=O)[O-])cc2)s1)c1ccc2ccccc2c1,0.55,99*,-0.58,-0.15,-2,18
CCCCOC(=O)C1=C(C)Nc2ncnn2C1c1cccc(OC)c1OC (stereo not drawn),.,10,0.15,.,19,8
CCOC(=O)C1=C(CP(=O)(c2ccccc2)c2ccccc2)NC(=O)NC1c1ccc(OC)cc1 (stereo not drawn),0.19,-4,0.67,.,-13,.
COc1ccc(-c2cn3cccnc3n2)cc1NC(=O)c1cc(OC)c(OC)c(OC)c1,-2.1,25,-0.11,0.0055,-12,.
COc1ccc(O)c(C(=O)/C=C/c2cc3ccccc3o2)c1,.,4,.,.,.,19
COc1ccc(CCN2C(=O)CC(N3CCN(S(=O)(=O)c4ccccc4)CC3)C2=O)cc1 (stereo not drawn),-1.4,63*,-1.2,.,2,-36
CCOc1cc(/C=C2\SC(=S)N(Nc3ccccc3)C2=O)ccc1O,-0.21,20,0.51,1.1,69*,.
O=C(c1c(F)c(F)c(F)c(F)c1F)N1CCN(c2cccc(C(F)(F)F)c2)CC1,-0.44,-2,0.3,.,11,0
SMILES,KCC2 mod,Lmaj promast,Ins promoter up,ROMK mod,WT yeast gro inh,INS promoter inh
COCCNCCCCOc1ccc(Br)cc1C,-0.56,100*,-0.36,-0.53,15,-26
Cc1ccc(C)c(C2C(C#N)=C(N)Oc3cc(C)oc(=O)c32)c1 (stereo not drawn),-1.3,-4,0.98,0.18,-11,21
CC(Sc1nnc(-c2ccc(O)cc2)o1)C(=O)Nc1cccc2ccccc12 (stereo not drawn),.,0,0.11,0.61,-2,77*
O=S(=O)(Nc1ccc2c(c1)nc1n2CCN(Cc2ccccc2)C1)c1ccc(F)cc1,-0.62,100*,-1.6,.,3,.
CC(C)OC(=O)/C(C#N)=C\c1cccnc1,-0.06,-6,-0.31,-0.015,15,.
Cc1ccc(-c2nn(-c3ccccc3)c3[nH]c(=O)c(CNCc4ccccc4)cc23)cc1,0.0025,97*,?,.,55,38
C/C(=N\NC(=S)NCc1ccccc1)c1ccccc1F,3.7,5,0.06,0.71,-3,.
Nc1c(C(=O)NCCc2ccc(Cl)cc2)sc2ccc(S(=O)(=O)N3CCCCC3)cc12,-0.098,83*,-0.08,.,23,.
O=C/C(=C\Nc1ccc(Br)cc1)c1nc2ccccc2o1,-0.38,-6,-0.29,0.7,6,.
Cc1cc(Cl)ccc1OCCCC(=O)NO,0.41,4,0.51,-0.7,3,12
O=C(c1ccc(S(=O)(=O)Nc2ccc(F)cc2)cc1)N1CCN(c2ccccn2)CC1,-0.13,99*,0.72,0.14,6,-22
Cc1ccc(C(=O)N(CN2CCCC2=O)c2ccc(F)cc2)cc1C,0.81,-2,-0.28,0.65,-4,.
COc1cccc(C2=Nn3c(nnc3-c3ccccc3O)SC2)c1,.,-8,-0.88,.,24,-24
COc1ccc(-c2nc(NC(=O)c3ccc(OCC(=O)Nc4ccc(F)cc4)c(OC)c3)sc2C)cc1,-0.18,69*,-0.06,0.43,9,54
CC(C)NS(=O)(=O)c1ccc(NC(=S)NC(=O)c2ccc(-c3ccccc3)cc2)cc1,1.2,93*,-0.48,0.18,1,4
CCn1c(SCC(=O)Nc2ccc3c(c2)c2ccccc2n3CC)nnc1-c1ccco1,-0.045,72*,-0.07,.,-3,17
CC1CN(c2oc(Cc3cccc4ccccc34)nc2C#N)CC(C)O1 (stereo not drawn),.,18,-0.01,-0.46,61*,-62
CCC(C)NC(=S)N1CCN(C(c2ccccc2)c2ccccc2)CC1 (stereo not drawn),-0.66,46,0.02,-0.58,69*,6
COc1ccc(S(=O)(=O)N2CCN(C3CCN(Cc4ccccc4)CC3)CC2)cc1,-1.2,94*,-1.5,-0.066,-3,-12
COc1ccccc1NC(=S)N(CCc1c(C)[nH]c2ccccc12)Cc1cccs1,-0.21,40,0.17,.,24,.
N#C/C(=C/c1ccco1)c1nc2ccccc2s1,1.6,57*,1.1,-0.15,30,-7
Cc1cccc(/C=C(\C(=O)C(=O)O)c2ccc3ccccc3n2)c1,0.77,-5,-0.09,-1.2,-13,.
O=C(COc1ccccc1)NC(=S)Nc1ccc2c3c(cccc13)CC2,.,-4,-0.93,0.08,27,11
CCc1ccccc1NCC(=O)Nc1ccc(Cl)c(C(F)(F)F)c1,0.23,49,-0.83,-0.54,80*,-11
COc1cc2c(cc1NC(=O)C(C)NCc1ccccc1)oc1ccccc12 (stereo not drawn),0.4,8,-0.55,.,68*,.
CCOc1cc(NC(=O)c2ccco2)c(OCC)cc1NC(=O)COc1ccccc1C,0.3,-5,.,.,.,-71
COc1ccc(-c2csc(C3=C(O)CN(C(C)C)C3=N)n2)cc1OC,-2,72*,-1,0.29,-5,.
CCOC(=O)c1ccc(NS(=O)(=O)c2cc(C)ccc2OC)cc1,-0.089,16,0.11,.,5,9
CC1=C(C(=O)OCCOC(C)C)C(c2cc3c(cc2Br)OCO3)CC(=O)N1 (stereo not drawn),-1.4,98*,-0.12,.,-7,-100
C/C(CC(=O)Nc1ccccc1)=N\NC(=O)COc1ccc(C)cc1Br,0.18,-1,0.24,0.57,9,.
